Source: PubChem BioAssay AID686978 (National Center for Advancing Translational Sciences (NCATS), 2013)
Several values for one entry are separate records, joined by “and”; a condition that tells them apart may be missing. Equal entries are not always repeated. In all, about 420,000 compounds went through this assay and about 64,000 (15%) were called active. Where a call stands in place of a potency, no number is given. Another 27% or so got no clear call; they are omitted. This is one part of a sample in which actives are shown more often than they occur. The call rests on the fitted dose curve; in most records, active means well fitted inhibition curve with a large enough effect; inconclusive means small, poorly fitted or top-dose-only effect; inactive means flat fitted curve, though single readings scatter.

experiment: qHTS for Inhibitors of human tyrosyl-DNA phosphodiesterase 1 (TDP1): qHTS in cells in absence of CPT; conditions: DT40 Tdp1-/- hTDP1 cells, no CPT, ATP luminescence, 48 h; series mostly up to 46.2 µM; further: nearly all actives have a fitted effect of over 55% in size
Description: Human tyrosyl-DNA phosphodiesterase 1 (TDP1) is a novel repair gene, and we propose to use it as a new target for anticancer drug development. TDP1 is not an essential protein, but under treatment with topoisomerase I poison (camptothecin: CPT), TDP1 works as a critical factor for cell survival. To directly identify novel TDP1 inhibitors active in a cellular environment, we have knocked-out the Tdp1 gene in chicken DT40 cells (Tdp1-/-) and generated a complemented counterpart cells that contains a stable transfection of the human TDP1 gene (Tdp1-/-;hTDP1 cells). For the primary screen, Tdp1-/-;hTDP1 cells will be exposed to small molecules in the presence or absence of CPT, and their growth kinetics will be evaluated after 48 hours by measuring ATP activity. […] The hit compounds will then be evaluated in the presence or absence of CPT using Tdp1-/- cells. […] In tertiary assays, biochemical gel-based assays will be used to assess whether the hit compounds specifically target TDP1.
To this end, we have screened this cell line against the MLSMR in two primary screens. In one screen we add CPT and in the other we screen in the absence of CPT; this AID represents the screen where CPT was absent.
NIH Chemical Genomics Center [NCGC]
NIH Molecular Libraries Probe Centers Network [MLPCN]
Assay Submitter (PI): Yves Pommier, NCI
DT40-hTDP1 cells without 20 nM Camptothecin (add 20 microL of DMSO in 1 L of cell culture medium) were dispensed at 400 cells/5microL/well in tissue culture treated 1536-well white wall/solid bottom assay plates (Greiner Bio-One North America, NC, U.S.A.) using a Multidrop Combi 8 channel dispenser (Thermo Fisher, Waltham, MA, USA). 23 nL compounds and controls were transferred using the pin tool (Kalypsys, San Diego, CA, USA) to the assay plates. The assay plates were then incubated at 37 masculineC for a minimum 48 hr. Three microL of Cell Titer Glo solution was added to the plates and incubated at RT in dark for 30 min. Luminescence was read using ViewLux (Perkin Elmer) with 1 sec exposure slow speed, high gain and 2x binning.
Potency means the concentration at half of the fitted maximal effect.

Structure (SMILES) | Potency | activity change, negative = growth inhibition
Clc1ccc([C@@H]2C[C@H]3CC[C@@H]2N3)cn1 | inactive | 
O=C(O)c1cc[c]([Sb](=[O])([OH])[OH])cc1[N+](=O)[O-] | inactive | 
Cc1ncsc1CCCl | inactive | 
O=C(C1CCN(S(=O)(=O)c2ccc(Br)s2)CC1)N1CCN(c2ccccc2)CC1 | 20.6 µM (active) | 
O=C(COC(=O)Cc1ccccc1)Nc1ccc(F)cc1 | inactive | 
COc1cc(OC)cc(C2(C#N)CCN(C)CC2)c1 | inactive | 
CC(C)(Cc1c[nH]c2ccc(Cl)cc12)NCCOc1ccccc1OCC1CC1 | 26.6 µM (active) and 5.17 µM (active) | 
CC(C)=C[C@@H]1[C@@H](C(=O)OCc2coc(Cc3ccccc3)c2)C1(C)C | inactive | 
C[C@]12CCC3C(CC[C@H]4C[C@@H](O)CC[C@]34C)C1CC[C@@H]2O (stereo partly specified) | inactive | 
COC1=CC=C2[C@H]3Cc4ccc(OC)c5c4[C@@]2(CCN3C)C1O5 (stereo partly specified) | inactive | 
CC1CC=CCC12C(=O)NC(=S)NC2=O (stereo unspecified) | inactive | 
Cc1ccc(Cl)cc1N1CCN(C(=O)C2CCC(CNS(=O)(=O)c3cccs3)CC2)CC1 (stereo unspecified) | 18.4 µM (active) | 
CCOc1ccc(-c2cc(C)[n+](CCN(CC)CC)c(-c3ccc(OCC)cc3)c2)cc1 | 0.184 µM (active) | 
O=c1c2ccccc2nc(-c2ccccc2)n1-c1ccccn1 | inactive | 
O=C(CCCn1c(=O)[nH]c2cc(Cl)ccc2c1=O)N1CCC2(CC1)OCCO2 | inactive | 
CC/C(=N\NC(=O)c1ccccc1O)c1c(O)n(Cc2ccccc2)c(=O)[nH]c1=O | inactive | 
CCOP(=O)(OCC)C(NC(=O)c1ccc(C)cc1)C(Cl)(Cl)Cl (stereo unspecified) | inactive | 
CC(C)Nc1nc(Cl)nc(NC(C)C)n1 | inactive | 
O=C(O)C1CSC(c2cccnc2)N1 (stereo unspecified) | inactive | 
CCOP(=O)(OCC)C(NC(=O)NC)C(N)=O (stereo unspecified) | inactive | 
O=C1NC(=O)C(Cc2ccccc2)C(=O)N1 | inactive | 
Cc1ccc(S(=O)(=O)N2CCCc3cc(NS(=O)(=O)c4cc(C)ccc4C)ccc32)cc1 | 13 µM (active) | 
CCCCC(=O)N/N=C/c1c(O)n(CCC2=CCCCC2)c(=O)[nH]c1=O | 25.9 µM (active) | 
Cc1nc2ccccn2c1P(=S)(N1CCCCC1)N1CCCCC1 | 18.4 µM (active) | 

Structure (SMILES) | Potency | activity change, negative = growth inhibition
CO[C@@H]1C[C@@H](C[C@H]2CC[C@H](C)[C@@H]([C@@H](C)C(=O)O)O2)O[C@]2(O[C@](C)([C@H]3CC[C@@](C)(C4OC([C@H]5O[C@@](O)(CO)[C@H](C)C[C@@H]5C)C[C@@H]4C)O3)C[C@H]2C)[C@@H]1C (stereo partly specified) | 0.588 µM (active) | 
CCc1ccccc1NC(=O)c1sc2nc3c(cc2c1N)CN(Cc1ccccc1)CC3 | 5.8 µM (active) | 
CN(C)CC1Oc2ccccc2OC1(O)c1ccccc1 (stereo unspecified) | 2.06 µM (active) | 
CC(=CCOc1ccc2ccc(=O)oc2c1)C1=CC(=O)C(C)(C)O1 | 3.26 µM (active) | 
O=C1C2(Cl)C3(Cl)C4(Cl)C(Cl)(Cl)C5(Cl)C3(Cl)C1(Cl)C5(Cl)C24Cl (stereo unspecified) | 16.4 µM (active) | 
CCCCCn1c(=O)c(C(=O)NCc2ccccn2)c(O)c2ccccc21 | 20.6 µM (active) | 
O=[N+]([O-])c1cnc2ccc3ccccc3c2c1 | inactive | 
COc1cc(C(c2c(O)c3ccccc3oc2=O)c2c(C)n(C)n(-c3ccccc3)c2=O)ccc1O (stereo unspecified) | inactive | 
O=C(c1ccccc1[N+](=O)[O-])N1CCC2(CC1)OCCO2 | inactive | 
Cc1ccc(-n2c(O)c(C=NCC3CCCO3)c(=O)[nH]c2=O)c(C)c1 (stereo unspecified) | inactive | 
CN1CCC(N(C)Cc2cccnc2)CC1 | inactive | 
COc1cccc(OC)c1C(=O)NC(=S)N1C[C@H]2C[C@H](C1)c1cccc(=O)n1C2 | inactive | 
C[C@@]12CCC3C(CC[C@@H]4CC(O)CC[C@@]34C)C1CCC2O (stereo partly specified) | inactive | 
Cc1ccc(C(C)C)c(OCC(=O)N2CCN(CC(=O)N3CCOCC3)CC2)c1 | inactive | 
Oc1ccc2c3c1OC1[C@H](O)CC[C@@]4(O)[C@@H](C2)N(CC2CC2)CC[C@]314 (stereo partly specified) | inactive | 
CC(C)c1c(CN(C)C(C)Cc2ccccc2)n(C)n(-c2ccccc2)c1=O (stereo unspecified) |  | 6.62% [at 21.1 µM] (inactive)
CNP1(NC)=Nc2nn(-c3ccccc3)c(N)c2C(c2ccccc2)=N1 | inactive | 
Cc1ccc(NC(=O)N(Cc2ccc3c(c2)OCO3)C2CCN(Cc3ccccc3)CC2)cc1F | 23.1 µM (active) | 
COC(=O)C1=C(c2cc3ccccc3s2)C[C@@H]2CC[C@H]1N2C(=O)NCCO | inactive | 
Cc1cc(C(=O)OCC(=O)Nc2c(F)cccc2F)c(C)n1C1CC1 | inactive | 
CCOP(=O)(OCC)C(NC(=O)c1ccc(OC)cc1)C(Cl)(Cl)Cl (stereo unspecified) | inactive | 
CCN(CC)C(=O)c1ccc(NC(=O)c2cc(-n3cnnc3)ccc2Cl)cc1 | inactive | 
CC(=NCc1ccc2c(c1)OCO2)c1c(O)[nH]c(=O)[nH]c1=O | inactive | 
COC1CC(OC2CC[C@@]3(C=O)C4CC[C@]5(C)C(C6=CC(=O)OC6)CC[C@@]5(O)C4CC[C@]3(O)C2)OC(C)C1O (stereo partly specified) | 0.92 µM (active) | 

Structure (SMILES) | Potency | activity change, negative = growth inhibition
COc1ccc(-c2nc(CS(=O)CC(=O)N3CCC4(CC3)OCCO4)c(C)o2)cc1 (stereo unspecified) | inactive | 
O=C(NC(=S)N1C[C@H]2C[C@H](C1)c1cccc(=O)n1C2)c1ccc(F)cc1 | inactive | 
OC1/C(=C/c2ccc(C(F)(F)F)cc2)N2CCC1CC2 (stereo unspecified) | inactive | 
CN1CCN(C(=O)O[C@@H]2c3nccnc3C(=O)N2c2ccc(Cl)cn2)CC1 | inactive | 
NCC(O)c1ccc(O)cc1 (stereo unspecified) | inactive | 
O=c1[nH]c(=O)n(-c2ccc(F)cc2)c(O)c1C=NCCN1CCCCC1 | inactive | 
CN(C)c1nc(N(C)C)nc(N(C#N)CCCl)n1 | inactive | 
Cc1cc2ccccn2c1C(C[N+](=O)[O-])c1c(F)cccc1Cl (stereo unspecified) | 14.6 µM (active) | 
C[C@]12CCC3C(CC[C@H]4[C@H](O)[C@H](O)CC[C@]34C)C1CCC2=O (stereo partly specified) | 13 µM (active) | 
CC(=O)N(C1=NCCCS1)c1ccccc1F | inactive | 
CCCCC(=O)N/N=C/c1c(O)n(CC)c(=S)n(CC)c1=O | 10.3 µM (active) | 
CN1CCC(OC(=O)c2cccc(F)c2)CC1 | inactive | 
Cc1nc2nc(C)c(CCC(=O)N3CCC4(CC3)OCCO4)c(C)n2n1 | inactive | 
N[C@H](Cc1o[nH]c(=O)c1Cl)C(=O)O | inactive | 
Cc1ccccc1N1C(=O)NC(=O)/C(=C\c2cc(C)n(C)c2C)C1=O | inactive | 
COc1ccc(CNCCc2c[nH]c3ccccc23)cc1OC | 18.4 µM (active) | 
Cc1ccc(S(=O)(=O)N(C)c2ccc(C(=O)NCC3(N(C)C)CCCCC3)cc2)cc1 | inactive | 
CNCC[C@H](Oc1ccc(C(F)(F)F)cc1)c1ccccc1 | 8.41 µM (active) and 14.6 µM (active) | 
CNC(=S)N/N=C1\C2CN3CCN(C2)CC1(c1ccccc1)C3 | inactive | 
Cc1ccc(C2CN(C)CC2C(=O)c2ccc(F)cc2)cc1 (stereo unspecified) | inactive | 
CSc1nc2ccc(C)cc2c(=O)n1-c1cccnc1 | inactive | 
C[N+]1(C)CCOC(O)(c2ccc(-c3ccc(C4(O)C[N+](C)(C)CCO4)cc3)cc2)C1 (stereo unspecified) | inactive | 
CC(C)N(CC#CCC1(O)c2ccccc2-c2ccccc21)C(C)C | inactive | 
C#C[C@]1(OC(=O)CCCCCC)CC[C@H]2[C@@H]3CCC4=CC(=O)CC[C@@H]4[C@H]3CC[C@@]21C | inactive | 

Structure (SMILES) | Potency | activity change, negative = growth inhibition
C/C(=C\C=C/[C@@H](C)C(=O)O)[C@H]1CN[C@H](C(=O)O)[C@@H]1CC(=O)O | inactive | 
CC(CCC(=O)O)C1CCC2C3C(O)C[C@@H]4CC(O)CC[C@@]4(C)C3CC[C@@]12C (stereo partly specified) | inactive | 
c1cncc(CNC2=NCCC2)c1 | inactive | 
COc1cccc(C(c2nnnn2-c2ccc3c(c2)OCCO3)N2CCC3(CC2)C(=O)NCN3c2ccccc2)c1OC (stereo unspecified) | 16.4 µM (active) | 
CN(C)/C=C(\C=[N+](C)C)c1[nH]ncc1[N+](=O)[O-] | inactive | 
CCN(Cc1ccccc1)S(=O)(=O)c1ccc2c(c1)CCCN2C(C)=O | 18.4 µM (active) | 
O=C(N/N=C/c1c(O)n(C2CC2)c(=S)[nH]c1=O)c1ccccc1Cl | inactive | 
Cc1cc(C=C2C(=O)NC(=O)NC2=O)c(C)n1-c1ccncc1 | inactive | 
CC(C)(c1ccc(OC[C@@H]2CO2)cc1)c1ccc(OC[C@H]2CO2)cc1 | 11.9 µM (active) | 
CN1C2CC3CC1C(O3)C2O (stereo unspecified) | inactive | 
COC(=O)C1=C(c2ccc(OCc3ccccc3)cc2)C[C@@H]2CC[C@H]1N2C(=O)NCc1cccc(F)c1 | 14.6 µM (active) | 
O=c1[nH]c(=O)n(CCc2ccccc2)c(O)c1/C=N/N1CCOCC1 | inactive | 
OC(CNC1CCCCC1)c1ccccc1 (stereo unspecified) | inactive | 
C[C@@H]1CC[C@@]2(OC1)O[C@H]1C[C@H]3[C@@H]4CC=C5C[C@@H](O)[C@H](O)C[C@]5(C)C4CC[C@]3(C)[C@H]1[C@@H]2C (stereo partly specified) | 18.4 µM (active) | 
COP(=O)(OC)C(NC(=O)c1ccc(C)cc1)C(Cl)(Cl)Cl (stereo unspecified) | inactive | 
CCn1cc2nc(SCc3ccccc3Cl)n(CCc3ccccc3)c(=O)c2n1 | 20.6 µM (active) | 
Nc1ccc([N+](=O)[O-])cc1 | inactive | 
CC1CCCCN1Cc1cccnc1 (stereo unspecified) | inactive | 
CCOP(=O)(OCC)C(Nc1cccc(C)c1)c1ccc(F)cc1 (stereo unspecified) | 16.4 µM (active) | 
CCCCC(=O)N/N=C/c1c(O)n(-c2ccccc2)c(=O)[nH]c1=O | inactive | 
C[C@@H]1Cn2cnc(C(=O)Nc3ccc(CNC(=O)OC(C)(C)C)cc3)c2C(=O)N1 | inactive | 
CC(Cc1ccccc1)NC=O (stereo unspecified) | inactive | 
CCOC(=O)C1(c2ccccc2)CCN(CC(O)c2ccc(NC(C)=O)cc2)CC1 (stereo unspecified) | inactive | 
COc1ccc(-n2c(O)c(C(C)=Nc3ccc4c(c3)CCC4)c(=O)[nH]c2=O)cc1 | inactive | 
